Test results reported in PubChem BioAssay AID1209 (Sanford-Burnham Center for Chemical Genomics, 2008).
Hit rate of the full screen: of about 190,000 compounds, about 810 (0.43%) were called active. The full list was thinned out, with actives kept by preference. A number with no mark means an inactive call. Rule as the data show it: active = inhibition above about 50%; inactive = the rest.

Molecular target: Mannose-6-phosphate isomerase (Homo sapiens) (UniProt P34949)
Test: inhibitors of human PMI, primary screen, biochemical, fluorescence intensity, coupled assay (AID 1209);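 also: plate controls were DMSO vehicle for no effect and wells lacking substrate for full effect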
Details: purified PMI enzyme, at 20 µM, active compounds read high

Mannose-6-phosphate isomerase (Homo sapiens), sequence (P34949 whole entry, looked up): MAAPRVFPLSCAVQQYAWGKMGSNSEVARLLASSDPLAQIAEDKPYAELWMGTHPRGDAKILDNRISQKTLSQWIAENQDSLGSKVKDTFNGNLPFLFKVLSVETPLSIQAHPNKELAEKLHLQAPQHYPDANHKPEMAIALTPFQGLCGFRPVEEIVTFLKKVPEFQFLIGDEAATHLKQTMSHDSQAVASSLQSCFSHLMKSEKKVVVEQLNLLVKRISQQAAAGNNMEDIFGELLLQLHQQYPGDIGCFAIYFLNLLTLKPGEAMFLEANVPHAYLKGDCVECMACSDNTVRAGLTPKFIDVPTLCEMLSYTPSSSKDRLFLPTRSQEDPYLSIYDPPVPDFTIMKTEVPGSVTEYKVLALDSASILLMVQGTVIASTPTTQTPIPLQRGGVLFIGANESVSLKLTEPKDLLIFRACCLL

Structure (SMILES) | inhibition
COc1ccc(C2(c3ccc(O)cc3O)CC(c3ccccc3Cl)NC(=S)N2)cc1 (stereo unspecified) | 11.9%
O=C(Nn1cnc2ccccc2c1=O)c1cccc(Cl)c1 | 3%
Cc1ccc(-c2nc3ncccc3o2)cc1NC(=O)COc1ccccc1 | 3.5%
Oc1cccc(/C=N/NC(=S)Nc2cccnc2)c1O | 55.6% (active)
CC(C)NC(=O)COc1nncc2ccccc12 | 15.9%
CCOc1ccc(CNC(=O)CCCOc2cc(=O)n(C)c3ccccc23)cc1 | -6.3%
COc1cccc(-c2ccc(SCC(=O)NCCc3ccccc3)nn2)c1 | 1.9%
COc1ccc(CCNC(=O)C2CC(=O)N(CCc3ccccc3)C2)cc1OC (stereo unspecified) | 0%
CCN1c2ccccc2N(C)C1(C)c1ccccc1 (stereo unspecified) | 61.2% (active)
CCC(C)(C)c1ccc(OCCN2C(=O)NC(C)(C)C2=O)cc1 | 7.4%
Cc1cc(N2CCOCC2)nc2ccc(NC(=O)C3CCC(C)CC3)cc12 (stereo unspecified) | -6%
COc1ccc(NC(=S)Nc2ccc3nsnc3c2)cc1 | 64.2% (active)
S=c1nc(-c2ccccc2)n(CCCn2ccnc2)c2c1CCCC2 | 1.7%
CCOc1ccc(/C=C/C(O)=C2/C(=O)NC3(C)CC2c2ccccc2O3)cc1OC (stereo unspecified) | -21.3%
C=CCOc1c(Cl)cc(CNc2ccc(C)c(Cl)c2)cc1OC | 13.1%
Cc1ccc(-c2nc(N)sc2-c2ccc(C)cc2)cc1 | 13.3%
CNC(=O)CN1C(=O)c2cccc3cccc1c23 | -1.5%
COc1ccc(NC(=O)c2ccc(S(=O)(=O)N3CCOCC3)cc2)c(OC)c1 | 7.2%
Cn1c(-c2ccco2)n[nH]c1=S | -5%
Cc1cccc(N2CC(O)(c3cccs3)[N+]3=C2CCCC3)c1 (stereo unspecified) | -8.7%
CC(C)N(C(=O)c1sc2cc([N+](=O)[O-])ccc2c1Cl)C(C)C | 0.2%
Cc1sc(NC(=O)COc2ccccc2)c(C#N)c1-c1ccccc1 | 4.5%

Structure (SMILES) | inhibition
O=C(OCc1cc2ccccc2[nH]c1=O)C1CCCCC1 | -2.3%
COc1cc(OC)cc(C(=O)NNC(=S)Nc2ccc(S(N)(=O)=O)cc2)c1 | -10.4%
FC(F)(F)c1ccccc1NC(=S)Nc1cccc2cnccc12 | 5.4%
CN1C(=O)/C(=C/c2ccc(-c3ccccc3[N+](=O)[O-])o2)SC1=Nc1ccc(Cl)c(C(=O)O)c1 | 3%
Nc1ccc(N2CCCCCC2)cc1 | -3.3%
CCOc1cc(S(=O)(=O)N2CCCC2)ccc1Cl | -1.7%
CCN(CC)c1ccc(NC(=S)Nc2ccc(F)cc2)cc1 | 53.4% (active)
Cc1ccc(S(=O)(=O)/N=C2/C=C(C3C(=O)CC(C)(C)CC3=O)C(=O)c3ccccc32)cc1 | 9.6%
COc1cc(C(=O)NCc2ccccc2)cc(Br)c1OC | 1.2%
CC(O)[C@@H](C(=O)N1CCNCC1)n1cc(CCCCN)nn1 (stereo partly specified) | 4%
O=C(Cc1ccc(Cl)cc1Cl)NCC1(N2CCOCC2)CCCCC1 | 14.5%
C[C@@H]1O[C@@H](Oc2c(-c3cc(O)c(O)c(O)c3)oc3cc(O)cc(O)c3c2=O)[C@H](O)[C@H](O)[C@H]1O | 65.7% (active)
O=Cc1ccc(O)c(O)c1 | 25.6%
COc1ccc2c(c1)-c1nc(N)sc1CC2 | 73.3% (active)
Cn1c(N=Nc2ccc(N3CCOCC3)cc2)[n+](C)c2ccccc21 | 15.1%
Cc1cc2n(n1)SC(Nc1cccc3ccccc13)N2 (stereo unspecified) | 56.1% (active)
Cc1nn(CC(=O)NNC(=S)Nc2ccccc2)c(C)c1[N+](=O)[O-] | 0%
O=S(=O)(NCCN1CCOCC1)c1ccc(Cl)s1 | -5.3%
COc1ccccc1-n1c(SCC(=O)NCc2ccc3c(c2)OCO3)nc2cc([N+](=O)[O-])ccc21 | 59.9% (active)
O=[N+]([O-])c1c(NCCCO)cc(N2CCN(Cc3ccc4c(c3)OCO4)CC2)c2nonc12 | 13%
Cc1onc(-c2ccccc2Cl)c1C(=O)NC(=S)NCCc1ccccc1 | 11.7%
Oc1ccc(-c2cn3c(n2)SCC3)cc1 | -8.6%

Structure (SMILES) | inhibition
O=C(Nc1ccc2c(c1)OCCO2)c1ccc2ccccc2n1 | -3.6%
COc1cc(NC(c2ccccc2)c2ccccc2)cc(OC)c1OC | 62.4% (active)
CCOC(=O)c1c(C)n(C)c2ccc(OCC(N)=O)cc12 | 16.5%
CCc1ccccc1NC(=O)N1CCC(NC(=O)C(Cc2ccccc2)NC(C)=O)CC1 (stereo unspecified) | -12.4%
O=[N+]([O-])c1ccc(Sc2n[nH]c(-c3ccncc3)n2)nc1 | 60.8% (active)
C=CCNc1nc(NCc2ccccc2)c(C#N)c2c1CN(C)CC2 | 54.4% (active)
CCOC(=O)Cc1csc(NC(=O)Nc2cccc(Cl)c2)n1 | -0.4%
COc1ccc(C2c3c(oc4ccc(C)cc4c3=O)C(=O)N2c2cc(C)ccn2)cc1OC (stereo unspecified) | 30.5%
CN(C)/C=N/c1ncc(C(=O)c2ccc(Cl)cc2)s1 | 0.8%
CCC(Oc1ccc2c(c1)C(=O)CC(C)(C)O2)C(=O)NCCN1CCCCCC1 (stereo unspecified) | 20%
O=C1N=C(N2CCCCC2)SC1=C1CCCC1 | 1.2%
S=C1NC2(CCCC2)Nc2ccccc21 | -71.4%
Cc1cccc(CN2CCN(CC(=O)NCc3cccs3)C2=O)c1 | -8.2%
CCN=c1scc(C)n1/N=C/c1ccc(O)c(O)c1O | 82.5% (active)
CCCN1CNC(=S)N(c2ccccc2OCC)C1 | -9.9%
C/C(=N\NC(=O)c1nn(C)c(C)c1Br)c1ccc(NC(=O)c2ccccc2F)cc1 | -0.9%
CCOC(=O)c1c(C2COc3ccccc3O2)csc1NC(=O)c1ccccc1 (stereo unspecified) | 15.6%
O=C(CC(=O)c1cc(Cl)ccc1O)c1ccccc1 | 59.9% (active)
CCCCNc1nc(=S)[nH]c2cc(OC)c(OC)cc12 | -4.5%
O=[N+]([O-])c1cc2c(cc1C=Nc1ccccc1)OCO2 | 55.1% (active)
O=C(CCn1c(=S)oc2ccccc21)Nc1cccc(F)c1 | -10.5%
O=C(CN1C(=O)CCC1=O)c1ccc(-c2ccccc2)cc1 | 5.6%

Structure (SMILES) | inhibition
CC(=O)n1cc(Nc2ccc([N+](=O)[O-])cc2)c2ccccc21 | -30.8%
O=c1[nH]c2cc3c(cc2cc1C(c1nnnn1C1CCCC1)N1CCCc2ccccc21)OCCO3 (stereo unspecified) | 12.8%
CCCCNC(=S)Nc1cccc2cnccc12 | 5.6%
O=C1CC(Sc2ncn[nH]2)C(=O)N1c1ccccc1 (stereo unspecified) | 42.6%
CN1CCN(/N=C/c2nc(-c3cccc([N+](=O)[O-])c3)n3ccccc23)CC1 | 8.1%
Fc1ccc(COc2ccc(/C=N/n3cnnc3)cc2)cc1 | -3.3%
CNC(=O)/C(C#N)=C/c1ccc(-c2ccc(OC)cc2[N+](=O)[O-])o1 | 28.2%
N#C/C(C(=O)N1CCCCC1)=C1/N=C(N)c2ccccc21 | -1.3%
COC(=O)c1ccc(CN(C)S(=O)(=O)c2ccc(C)cc2)o1 | -1.6%
O=C(Cn1cc2c(n1)CCCC2)NCC1CCCO1 (stereo unspecified) | 3.4%
Cc1ccc2cc(CN(CC3CCCO3)C(=S)NCc3ccco3)c(=O)[nH]c2c1 (stereo unspecified) | 54.6% (active)
O=C1NCCCC2c3cc(O)c4ccccc4c3OC12N1CCCCC1 (stereo unspecified) | 21%
O=C(Cc1ccc([N+](=O)[O-])cc1)Nc1cccc(C(F)(F)F)c1 | 23.4%
CCOc1ccc(-c2noc(CCC(N)=O)n2)cc1OCC | -7.6%
CCCCNS(=O)(=O)c1ccc(NC(=O)C(Sc2ccccc2)c2ccccc2)cc1 (stereo unspecified) | 23.4%
CCOC(=O)c1c(NC(=O)Nc2ccc(Cl)cc2)sc(C)c1C | 2.4%
O=C(CCNC(=O)c1ccccc1Cl)Nc1ccc(Br)c(C(F)(F)F)c1 | 15%
O=c1[nH]c(=S)[nH]c2[nH]c(=S)[nH]c12 | 67.9% (active)
COc1ccccc1N1CCN(Cc2ccc(O)c3ncccc23)CC1 | 55.7% (active)
CCOc1ccc(N2C(=O)CC(N(CCc3ccc(OC)c(OC)c3)C(=S)Nc3ccccc3)C2=O)cc1 (stereo unspecified) | 19.8%
CCCOC(=O)c1ccc(Nc2nc(C)cc(=O)[nH]2)cc1 | 1.7%
CCOC(=O)C1CCN(S(=O)(=O)c2ccc(CC)cc2)CC1 | -5.3%

Structure (SMILES) | inhibition
CC(=O)Nc1ccc(S(=O)(=O)Nc2ccc(C)c([N+](=O)[O-])c2)cc1 | 114% (active)
CCOC(=O)c1oc2ccccc2c1NC(=O)CN1CCOCC1 | -0.8%
Cc1ccc(C)c(C(=O)COC(=O)c2cc(Cl)nc3ccccc23)c1 | 12.6%
CCN(CC)c1ccc2c(C)c(Cl)c(=O)oc2c1 | -1.5%
Cc1cc(C)n2nc(SCCOc3ccccc3F)nc2n1 | -4.9%
CCc1ccc(C(=O)COC(=O)C(Cc2ccccc2)NC(=O)c2ccc(Cl)cc2)cc1 (stereo unspecified) | 11.2%
Cc1ccc2nc(SCC(=O)NC(=O)NCc3ccco3)[nH]c2c1 | 6.4%
COc1ccc(CCNC(=O)CN2CCN(c3cccc(C(F)(F)F)c3)CC2)cc1 | 3.1%
CCOC(=O)C1CCN(Cc2ccc(OC)c(C)c2OC)CC1 | -4.3%
CCCCCn1c(NC(=O)c2ccco2)c(S(=O)(=O)c2ccc(C)cc2)c2nc3ccccc3nc21 | 20%
O=C1c2ccccc2C(=O)N1CCSc1n[nH]c(=S)s1 | -5.1%
O=C(O)c1ccccc1Cc1nc2cc(Cl)ccc2c(=O)[nH]1 | -7.4%
Cc1cccc(N2C(=O)SC(SC(=Nc3ccccc3)Nc3ccccc3)C2=O)c1 (stereo unspecified) | 52.5% (active)
Cc1nn(Cc2ccc(Cl)cc2)c(C)c1NC(=O)c1noc2c1CCCCC2 | 15.5%
CC(NC(=O)c1ccc(C(F)(F)F)cc1)C(c1ccccc1)N1CCOCC1 (stereo unspecified) | -8.2%
COc1ccc(Cn2c(C(F)(F)F)ccc(C(N)=O)c2=O)cc1 | 4.9%
O=C1CN(C(=O)CSc2nc(-c3ccccc3)cs2)c2ccccc2N1 | -3.1%
COc1cc(CNc2ccc(N3CCN(C(C)=O)CC3)cc2)ccc1OCc1ccccc1 | 20%
